Among the data in the supplement of paper PMC10849652 are log2 fold change values, retold here.

The full data set covers some 8,800 targets. This sample favours those with a hit. About 0.5% of all pairs of compound and target were hits. Unmarked numbers belong to inactive results.

Experiment in all cases: log2 fold change, soluble protein after heating vs DMSO (PISA); higher = thermal stabilisation; K562 lysate, 10 uM; active = over 0.2 and 3.5 SD of the protein, either way, in both replicates (recomputed)
Compound in one test: Cc1cn(-c2cc(NC(=O)c3ccc(C)c(Nc4nccc(-c5cccnc5)n4)c3)cc(C(F)(F)F)c2)cn1 [nilotinib]
An outline of the steps: (§1)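 Dounce homogenisation of K562 pellets in PBS pH 7.4 with 1 mM MgCl2 produced a crude extract, used at 1 mg/mL protein. Exposure to 10 μM compound lasted 30 min, and aliquots were then heated for 3 min across 48°C-58°C, pooled and brought to 0.5% NP-40 at 4°C. The supernatant after 21,000xg for 90 min was quantified by TMTpro 16plex LC-MS/MS with channel sums equalised. Duplicate values are given as log-two fold change in thermal stability relative to solvent controls.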

Compound in test [1]: Cc1nc(Nc2n[nH]c3c2CN(C(=O)N[C@H](CN(C)C)c2ccccc2)C3(C)C)c2sccc2n1
An outline of the steps: as §1

Compound in another test: Cc1nc(Nc2ncc(C(=O)Nc3c(C)cccc3Cl)s2)cc(N2CCN(CCO)CC2)n1 [dasatinib]
An outline of the steps: as §1

Compound in test [2]: Cc1ncc(-c2ccnc(Nc3ccc(S(C)(=O)=O)cc3)n2)n1C(C)C
In short, it runs like this: as §1

Compound in test [3]: Cn1cc(-c2ccc3c(c2)CCN3C(=O)Cc2cccc(C(F)(F)F)c2)c2c(N)ncnc21
An outline of the steps: as §1

Compound in the next test: Cn1cc(CNCC2CCN(c3ncc(C(=O)NO)cn3)CC2)c2ccccc21 [quisinostat]
In short, it runs like this:
as §1

Compound in another test: Cn1cncc1[C@@](N)(c1ccc(Cl)cc1)c1ccc2c(c1)c(-c1cccc(Cl)c1)cc(=O)n2C [tipifarnib]
In short, it runs like this:
as §1

Compound in test [4]: NC(=O)Nc1cc(-c2cccc(F)c2)sc1C(=O)N[C@H]1CCCNC1
In short, it runs like this:
as §1

Compound in test [5]: NC(=O)c1cnc(N[C@@H]2CCCC[C@@H]2N)nc1Nc1cccc(-n2nccn2)c1
An outline of the steps:
as §1

Compound in test [6]: NC1(c2ccc(-c3nc4ccn5c(=O)[nH]nc5c4cc3-c3ccccc3)cc2)CCC1
In short, it runs like this:
as §1

Sequence of UniProt P13667 (P13667 whole entry, looked up): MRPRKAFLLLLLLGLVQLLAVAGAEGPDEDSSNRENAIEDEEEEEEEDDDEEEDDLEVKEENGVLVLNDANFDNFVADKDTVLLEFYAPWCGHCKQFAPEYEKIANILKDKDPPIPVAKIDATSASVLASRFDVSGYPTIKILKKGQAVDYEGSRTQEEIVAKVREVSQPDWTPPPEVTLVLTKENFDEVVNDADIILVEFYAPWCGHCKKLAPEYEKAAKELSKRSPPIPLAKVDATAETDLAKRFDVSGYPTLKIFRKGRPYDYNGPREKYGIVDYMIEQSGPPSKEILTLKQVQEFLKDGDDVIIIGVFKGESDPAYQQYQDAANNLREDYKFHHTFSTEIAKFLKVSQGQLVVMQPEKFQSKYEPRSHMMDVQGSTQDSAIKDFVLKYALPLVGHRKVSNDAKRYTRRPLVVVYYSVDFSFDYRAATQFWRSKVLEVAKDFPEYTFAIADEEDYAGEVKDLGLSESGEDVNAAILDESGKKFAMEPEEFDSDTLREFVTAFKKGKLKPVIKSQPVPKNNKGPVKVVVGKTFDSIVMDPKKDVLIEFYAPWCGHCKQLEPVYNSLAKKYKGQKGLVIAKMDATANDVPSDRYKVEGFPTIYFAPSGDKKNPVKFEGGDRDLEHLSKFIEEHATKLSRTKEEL
Sequence of UniProt P14314 (P14314 whole entry, looked up): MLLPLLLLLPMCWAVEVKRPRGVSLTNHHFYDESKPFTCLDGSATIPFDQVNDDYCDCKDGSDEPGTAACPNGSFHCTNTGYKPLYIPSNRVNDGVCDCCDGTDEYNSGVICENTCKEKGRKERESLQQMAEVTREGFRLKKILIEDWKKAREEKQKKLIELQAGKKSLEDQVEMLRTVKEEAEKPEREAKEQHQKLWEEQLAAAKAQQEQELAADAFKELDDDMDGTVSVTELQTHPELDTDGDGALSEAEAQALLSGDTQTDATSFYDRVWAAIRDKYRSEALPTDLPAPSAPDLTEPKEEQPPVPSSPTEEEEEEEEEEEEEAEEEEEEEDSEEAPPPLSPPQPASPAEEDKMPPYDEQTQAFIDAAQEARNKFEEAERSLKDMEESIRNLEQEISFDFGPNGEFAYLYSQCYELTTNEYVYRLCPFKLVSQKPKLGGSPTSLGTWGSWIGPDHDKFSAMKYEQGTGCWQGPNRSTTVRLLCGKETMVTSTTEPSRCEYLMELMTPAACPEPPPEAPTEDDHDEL
Sequence of UniProt Q96C36 (Q96C36 whole entry, looked up): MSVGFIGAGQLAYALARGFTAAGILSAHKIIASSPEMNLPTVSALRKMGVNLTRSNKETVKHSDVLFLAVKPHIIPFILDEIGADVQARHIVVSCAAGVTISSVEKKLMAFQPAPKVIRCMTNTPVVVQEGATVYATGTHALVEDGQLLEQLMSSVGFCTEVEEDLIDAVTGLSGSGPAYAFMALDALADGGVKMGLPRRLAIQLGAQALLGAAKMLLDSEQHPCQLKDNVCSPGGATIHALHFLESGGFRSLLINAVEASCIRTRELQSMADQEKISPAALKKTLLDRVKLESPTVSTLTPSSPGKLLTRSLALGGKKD
Sequence of UniProt Q10713 (Q10713 whole entry, looked up): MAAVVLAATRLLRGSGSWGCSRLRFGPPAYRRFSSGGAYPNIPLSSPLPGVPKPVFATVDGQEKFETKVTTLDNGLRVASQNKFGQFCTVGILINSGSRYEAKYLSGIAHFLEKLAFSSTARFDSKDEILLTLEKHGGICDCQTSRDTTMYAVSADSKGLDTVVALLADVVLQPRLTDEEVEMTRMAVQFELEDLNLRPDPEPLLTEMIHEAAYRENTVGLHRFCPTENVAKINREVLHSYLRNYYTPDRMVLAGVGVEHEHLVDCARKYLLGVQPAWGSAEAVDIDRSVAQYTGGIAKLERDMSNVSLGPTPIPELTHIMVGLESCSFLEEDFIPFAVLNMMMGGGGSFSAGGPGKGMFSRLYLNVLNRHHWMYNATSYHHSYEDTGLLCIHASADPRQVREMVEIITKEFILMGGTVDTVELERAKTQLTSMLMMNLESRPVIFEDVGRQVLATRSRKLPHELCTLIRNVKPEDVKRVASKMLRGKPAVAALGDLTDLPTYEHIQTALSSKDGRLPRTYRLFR
Sequence of UniProt P42338 (P42338 whole entry, looked up): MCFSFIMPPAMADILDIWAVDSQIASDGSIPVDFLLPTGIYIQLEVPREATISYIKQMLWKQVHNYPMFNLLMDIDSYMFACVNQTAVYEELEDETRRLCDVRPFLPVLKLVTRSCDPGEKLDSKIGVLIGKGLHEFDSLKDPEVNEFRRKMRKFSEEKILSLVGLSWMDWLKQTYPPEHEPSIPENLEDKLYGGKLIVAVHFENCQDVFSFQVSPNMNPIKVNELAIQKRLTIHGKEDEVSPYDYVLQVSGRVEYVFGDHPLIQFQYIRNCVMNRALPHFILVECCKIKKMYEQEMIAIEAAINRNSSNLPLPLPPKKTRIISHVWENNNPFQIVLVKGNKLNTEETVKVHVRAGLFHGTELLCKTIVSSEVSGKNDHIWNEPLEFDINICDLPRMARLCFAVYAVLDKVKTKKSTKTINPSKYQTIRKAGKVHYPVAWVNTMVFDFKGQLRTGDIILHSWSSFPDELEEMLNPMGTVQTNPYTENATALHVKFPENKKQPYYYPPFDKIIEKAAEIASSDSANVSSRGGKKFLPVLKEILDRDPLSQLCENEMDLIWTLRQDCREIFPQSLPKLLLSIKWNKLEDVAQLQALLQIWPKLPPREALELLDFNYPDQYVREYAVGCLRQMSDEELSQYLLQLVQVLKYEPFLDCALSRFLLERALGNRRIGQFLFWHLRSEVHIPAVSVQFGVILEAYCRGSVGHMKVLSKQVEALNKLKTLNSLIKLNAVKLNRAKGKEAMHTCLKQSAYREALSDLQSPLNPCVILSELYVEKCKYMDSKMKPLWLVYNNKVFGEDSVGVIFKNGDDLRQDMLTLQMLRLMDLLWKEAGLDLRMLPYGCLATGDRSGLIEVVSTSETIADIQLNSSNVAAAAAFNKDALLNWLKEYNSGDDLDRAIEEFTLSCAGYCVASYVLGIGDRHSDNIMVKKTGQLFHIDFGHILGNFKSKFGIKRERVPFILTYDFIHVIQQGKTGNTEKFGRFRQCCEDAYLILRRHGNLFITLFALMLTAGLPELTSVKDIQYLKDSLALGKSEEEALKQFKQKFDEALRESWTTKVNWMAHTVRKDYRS
Sequence of UniProt P46020 (P46020 whole entry, looked up): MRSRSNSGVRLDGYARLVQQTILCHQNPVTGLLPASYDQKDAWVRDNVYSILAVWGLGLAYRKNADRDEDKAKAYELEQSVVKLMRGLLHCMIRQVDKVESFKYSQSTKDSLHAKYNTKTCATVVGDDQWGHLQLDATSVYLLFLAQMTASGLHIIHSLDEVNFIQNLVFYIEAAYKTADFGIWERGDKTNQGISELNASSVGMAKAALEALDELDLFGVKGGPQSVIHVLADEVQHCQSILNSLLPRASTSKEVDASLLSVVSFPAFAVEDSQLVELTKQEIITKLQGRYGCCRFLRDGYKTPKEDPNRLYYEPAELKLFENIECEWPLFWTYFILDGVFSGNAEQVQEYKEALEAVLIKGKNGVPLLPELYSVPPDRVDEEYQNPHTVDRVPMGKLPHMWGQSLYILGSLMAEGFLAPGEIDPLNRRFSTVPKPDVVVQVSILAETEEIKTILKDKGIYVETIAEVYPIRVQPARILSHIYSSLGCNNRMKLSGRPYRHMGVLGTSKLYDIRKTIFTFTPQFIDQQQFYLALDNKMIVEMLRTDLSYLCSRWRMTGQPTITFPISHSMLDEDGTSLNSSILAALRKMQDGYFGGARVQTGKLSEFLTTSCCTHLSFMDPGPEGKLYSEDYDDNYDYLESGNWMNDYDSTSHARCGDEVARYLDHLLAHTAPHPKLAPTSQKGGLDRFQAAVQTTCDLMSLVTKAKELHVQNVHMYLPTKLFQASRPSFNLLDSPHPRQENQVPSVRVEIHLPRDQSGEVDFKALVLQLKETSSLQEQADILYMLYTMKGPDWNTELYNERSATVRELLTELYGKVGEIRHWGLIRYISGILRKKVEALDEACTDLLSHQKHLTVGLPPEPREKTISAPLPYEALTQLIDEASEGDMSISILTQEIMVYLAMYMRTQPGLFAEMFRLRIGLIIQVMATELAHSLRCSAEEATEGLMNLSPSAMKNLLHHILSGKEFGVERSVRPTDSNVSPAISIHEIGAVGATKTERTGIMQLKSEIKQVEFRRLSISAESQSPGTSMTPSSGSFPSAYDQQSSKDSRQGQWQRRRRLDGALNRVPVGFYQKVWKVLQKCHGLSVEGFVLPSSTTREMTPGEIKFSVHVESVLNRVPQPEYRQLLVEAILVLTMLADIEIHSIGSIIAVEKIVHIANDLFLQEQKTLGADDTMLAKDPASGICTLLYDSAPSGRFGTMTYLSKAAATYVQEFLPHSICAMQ
Sequence of UniProt Q9H2H8 (Q9H2H8 whole entry, looked up): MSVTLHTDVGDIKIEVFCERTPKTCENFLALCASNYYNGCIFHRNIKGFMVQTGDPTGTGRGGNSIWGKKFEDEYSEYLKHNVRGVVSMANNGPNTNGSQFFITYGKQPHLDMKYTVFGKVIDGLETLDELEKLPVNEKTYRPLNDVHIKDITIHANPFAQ
Sequence of UniProt O43175 (O43175 whole entry, looked up): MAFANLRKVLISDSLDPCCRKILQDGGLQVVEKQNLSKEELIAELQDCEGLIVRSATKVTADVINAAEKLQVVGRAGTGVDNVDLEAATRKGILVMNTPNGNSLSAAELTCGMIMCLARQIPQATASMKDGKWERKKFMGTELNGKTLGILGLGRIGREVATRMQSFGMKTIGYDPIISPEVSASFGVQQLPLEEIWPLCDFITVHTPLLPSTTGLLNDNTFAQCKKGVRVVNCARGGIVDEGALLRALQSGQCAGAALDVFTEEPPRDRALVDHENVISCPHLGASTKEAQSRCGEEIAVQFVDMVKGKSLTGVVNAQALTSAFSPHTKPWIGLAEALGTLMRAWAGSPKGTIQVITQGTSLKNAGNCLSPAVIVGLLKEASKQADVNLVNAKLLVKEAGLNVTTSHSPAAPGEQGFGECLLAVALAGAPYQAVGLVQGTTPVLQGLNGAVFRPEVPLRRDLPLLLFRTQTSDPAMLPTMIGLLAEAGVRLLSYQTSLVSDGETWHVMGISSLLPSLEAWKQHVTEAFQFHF

As for PHACTR4 isoform 2 (UniProt Q8IZ21), the log2 fold change with nilotinib was 0.005; in [1], -0.004; in the test with dasatinib, 0.022; in test [2], -0.016; in [3] it was 0.012; in the test with quisinostat, -0.017. Moreover, the log2 fold change with tipifarnib was -0.015; in test [4], -0.006; in [5], -0.002; in test [6], -0.027.
On to PDE4DIP isoform 4 (UniProt Q5VU43), for which the log2 fold change with nilotinib was -0.026; in test [1] it was 0.004; with dasatinib, 0.007; in [2], -0.015; in [3], -0.029; in the test with quisinostat it was -0.083. In addition, the log2 fold change was -0.032 in the test with tipifarnib, -0.018 in test [4], -0.034 in [5] and -0.011 in test [6].
Turning to PI4K2B (UniProt Q8TCG2), the log2 fold change with nilotinib was -0.037; in [1], 0.021; in the test with dasatinib, -0.021; in test [2], 0.069; in test [3] it was 0.092; with quisinostat, 0.063. Also, the log2 fold change is -0.036 with tipifarnib, 0.076 in [4], 0.689 (active) in [5] and 0.009 in [6].
In the case of PPIL3 (UniProt Q9H2H8), the log2 fold change with nilotinib was 0.121; in [1] it was 0.023; with dasatinib it was -0.049; in [2], 0.176; in [3], -0.032; with quisinostat it was 0.017. For the same target, the log2 fold change with tipifarnib was -0.028; in test [4], -0.025; in test [5], -0.054; in [6], -0.051.
For the target PIK3R2 (UniProt O00459), the log2 fold change in the test with nilotinib is 0.007; in test [1], -0.006; with dasatinib it was -0.023; in test [2], 0.003; in test [3], -0.008; with quisinostat, -0.04. In addition, the log2 fold change in the test with tipifarnib was -0.001; in [4], 0.031; in test [5] it was 0.017; in test [6] it was 0.263.
As to PMPCA (UniProt Q10713), the log2 fold change with nilotinib was 0.005; in [1] it was 0.052; with dasatinib, 0.672 (active); in test [2] it was 0; in test [3], -0.017; with quisinostat it was -0.041. In addition, the log2 fold change in the test with tipifarnib is 0.187; in [4], -0.013; in test [5], -0.009; in test [6] it was 0.003.
As to PYCR2 (UniProt Q96C36), the log2 fold change is 0.03 with nilotinib; -0.027 in test [1]; 0.011 with dasatinib; -0.007 in [2]; -0.005 in test [3]; 0.073 with quisinostat. Further, the log2 fold change with tipifarnib is -0.015; in test [4] it was -0.021; in [5], 0.007; in test [6], 0.018.
As to PDXK (UniProt O00764), the log2 fold change with nilotinib was 0.123; in [1], -0.031; with dasatinib, 0.005; in test [2] it was 0.055; in [3], -0.003; in the test with quisinostat it was -0.03. The log2 fold change in the test with tipifarnib is 0.012; in [4], -0.008; in [5], -0.008; in [6], -0.023.
With PLEKHA5 isoform 6 (UniProt Q9HAU0), the log2 fold change with nilotinib is -0.052; in [1], 0.032; with dasatinib it was 0.006; in test [2] it was -0.005; in test [3], 0.021; with quisinostat, -0.011. Moreover, the log2 fold change was 0.009 with tipifarnib, 0.011 in test [4], -0.008 in test [5] and -0.003 in test [6].
For the target PHGDH (UniProt O43175), the log2 fold change in the test with nilotinib is 0.013; in test [1] it was -0.025; with dasatinib, -0.077; in test [2], 0.005; in test [3], 0.021; with quisinostat it was -0.032. The log2 fold change with tipifarnib is 0.018; in test [4] it was -0.032; in test [5], 0.006; in test [6] it was 0.054.
Turning to PIK3CB (UniProt P42338), the log2 fold change with nilotinib is 0.015; in test [1] it was 0.021; in the test with dasatinib, -0.072; in [2], 0.094; in test [3] it was 0.055; in the test with quisinostat it was -0.05. Also, the log2 fold change was -0.032 in the test with tipifarnib, 0.053 in test [4], 0.015 in [5] and 0.44 (active) in [6].
For the target PDIA4 (UniProt P13667), the log2 fold change with nilotinib is 0.008; in [1] it was -0.006; in the test with dasatinib, 0.006; in [2], 0.014; in test [3], 0.004; with quisinostat, 0.154. Further, the log2 fold change with tipifarnib was 0.029; in [4], -0.004; in test [5], -0.02; in test [6] it was 0.008.
Take PHKA1 (UniProt P46020): the log2 fold change was -0.059 with nilotinib; 0.14 in [1]; -0.138 with dasatinib; -0.007 in [2]; 0.029 in test [3]; -0.072 with quisinostat. Besides, the log2 fold change in the test with tipifarnib is -0.021; in test [4], 0.272 (active); in test [5], 0.091; in [6], -0.053.
PTGR2 (UniProt Q8N8N7): the log2 fold change with nilotinib was 0.024; in test [1], -0.044; in the test with dasatinib, 0.012; in test [2] it was 0.025; in test [3], 0.024; with quisinostat, -0.008. Also, the log2 fold change in the test with tipifarnib is 0.034; in [4], -0.011; in test [5], -0.002; in [6], 0.011.
In the case of PRKCSH isoform 2 (UniProt P14314), the log2 fold change with nilotinib was -0.004; in test [1], 0.099; with dasatinib, 0.088; in test [2], 0.116; in [3], 0.003; with quisinostat, -0.157. The log2 fold change in the test with tipifarnib is -0.081; in test [4] it was -0.079; in test [5], 0.038; in test [6], -0.192.
